Assay in all cases: PBM binding z-score (relative to random genomic background probes); higher = stronger binding; sequences stand for … in GC…GCGATTGACAGCGTAGAATGAAGG
Experiment [1] has as its system FXR:RXRa (NR concentration 270 nM, RXRa partner concentration 90 nM). Put shortly:
(§1)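 Random background probes are the reference for binding z-scores. These scores derive from regression-normalized fluorescence on custom Agilent 4×180K protein-binding microarrays incubated 1 h with ligand-free nuclear receptor dimers. Binding was detected with antibodies against each partner (one per run).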

The test system of experiment [2] is LXRa:RXRa (NR concentration 270 nM, RXRa partner concentration 90 nM). A digest of the protocol: as §1
Experiment [3] relates to LXRa homodimer (NR concentration 270 nM). Put shortly: as §1
In experiment [4] the test system is LXRb:RXRa (NR concentration 270 nM, RXRa partner concentration 90 nM). A digest of the protocol: as §1
In experiment [5] the test system is LXRb homodimer (NR concentration 270 nM). A digest of the protocol:
as §1

The test system of experiment [6] is PPARa:RXRa (NR concentration 270 nM, RXRa partner concentration 90 nM). A digest of the protocol:
as §1

In experiment [7] the test system is PPARg:RXRa (NR concentration 180 nM, RXRa partner concentration 90 nM). A digest of the protocol: as §1
Experiment [8] deals with PPARg:RXRa 270nM:90nM, anti-RXR (NR concentration 270 nM, RXRa partner concentration 90 nM). A digest of the protocol:
as §1

Experiment [9] concerns PPARg:RXRa 30nM:10nM, anti-RXR (NR concentration 30 nM, RXRa partner concentration 10 nM). Put shortly:
as §1

The test system of experiment [10] is PPARg:RXRa 90nM:30nM, anti-RXR (NR concentration 90 nM, RXRa partner concentration 30 nM). A digest of the protocol: as §1
The subject of experiment [11] is PPARg:RXRa DBDmut IVT, anti-RXR (DBD mutation: RXRa K156A/R161A, NR concentration 270 nM, RXRa partner concentration 90 nM). A digest of the protocol:
as §1

Experiment [12] deals with PPARg:RXRa IVT, anti-PPARg (NR concentration 270 nM, RXRa partner concentration 90 nM). Put shortly:
as §1

Experiment [13] concerns PPARg DBDmut:RXRa IVT, anti-PPARg (DBD mutation: PPARg1 K132A/R137A, NR concentration 270 nM, RXRa partner concentration 90 nM). Put shortly:
as §1

Experiment [14] deals with PPARg DBDmut IVT, anti-PPARg (DBD mutation: PPARg1 K132A/R137A, NR concentration 270 nM). A digest of the protocol: as §1
In experiment [15] the test system is PPARg homodimer (NR concentration 180 nM). Put shortly:
as §1

Experiment [16] deals with PXR:RXRa (NR concentration 270 nM, RXRa partner concentration 90 nM). Put shortly: as §1
The subject of experiment [17] is PXR homodimer (NR concentration 270 nM). Put shortly: as §1
The subject of experiment [18] is RARa:RXR (NR concentration 270 nM, RXRa partner concentration 90 nM). Put shortly: as §1
For experiment [19], the system named is RARa homodimer (NR concentration 270 nM). A digest of the protocol: as §1
Experiment [20] relates to RARb:RXRa (NR concentration 270 nM, RXRa partner concentration 90 nM). A digest of the protocol: as §1

As to AGTCAAAGTTCAGGACGAGGTAACATAAAGCACG, the PBM binding z-score was found to be 4.23 in [1]; 4.01 in experiment [2]; 1.38 in experiment [3]; 2.25 in experiment [4]; 0.512 in [5]; 3.45 in experiment [6]. The PBM binding z-score is 4.84 in experiment [7]; 4.91 in [8]; 2.27 in experiment [9]; 4.16 in experiment [10]; -0.187 in experiment [11]; 1.85 in [12]. In addition, the PBM binding z-score in [13] came to 1.18; in experiment [14], 0.12; in [15], 2.12; in experiment [16], 3.37; in experiment [17], 1.47; in experiment [18], 3.33. The PBM binding z-score came to 0.906 in experiment [19] and 4.15 in experiment [20].
As for AGTCAAAGTTCCTCTAGGTAACGTAAGATATGCT, the PBM binding z-score in [1] was -0.245; in experiment [2] it was -0.144; in experiment [3], -0.104; in experiment [4] it was -0.00782; in experiment [5] it was -0.432; in [6], 0.0097. Besides, the PBM binding z-score in experiment [7] is 0.612; in [8] it was 0.996; in [9] it was 0.256; in experiment [10] it was 0.424; in experiment [11], -0.227; in experiment [12] it was 1.14. Moreover, the PBM binding z-score was -0.00849 in experiment [13]; 0.378 in [14]; -0.0696 in [15]; 0.0815 in experiment [16]; -0.225 in [17]; 0.241 in [18]. Moreover, the PBM binding z-score in [19] was found to be 0.00507; in experiment [20], 0.881.
Regarding GCTATTAGTTGAAAGGGCAACAGAATGATTCTCG, the PBM binding z-score was 0.533 in experiment [1]; 0.675 in experiment [2]; 0.402 in experiment [3]; 0.947 in [4]; -0.00324 in experiment [5]; 2.47 in experiment [6]. Further, the PBM binding z-score in experiment [7] is 3.11; in experiment [8] it was 4.2; in [9], 2.77; in experiment [10], 4.54; in [11] it was 0.52; in experiment [12], 1.11. Also, the PBM binding z-score was 0.63 in [13]; 0.276 in [14]; 1.36 in experiment [15]; 0.774 in experiment [16]; 0.784 in experiment [17]; 1.47 in experiment [18]. In addition, the PBM binding z-score is 1.15 in [19] and 2.09 in [20].
ATCTCTAGGTAAAAGTTCTGTGAATCCCGAGGAT: the PBM binding z-score was 0.0905 in [1]; 0.216 in [2]; 0.111 in experiment [3]; -0.143 in [4]; 0.463 in experiment [5]; 1.52 in experiment [6]. Moreover, the PBM binding z-score was found to be 2.62 in [7]; 3.93 in experiment [8]; 2.04 in experiment [9]; 4.05 in experiment [10]; 2.32 in [11]; 1.91 in [12]. For the same sequence, the PBM binding z-score in experiment [13] is 1.22; in experiment [14] it was 1.71; in experiment [15] it was 1.06; in experiment [16], 0.0852; in [17], 0.034; in experiment [18], -0.0223. Moreover, the values for the PBM binding z-score in experiment [19] and in experiment [20] were 0.566 and 0.232, respectively.
Consider ATGGAAAGGTCGAAGGTGAGTATACCCACCCGAA, for which the PBM binding z-score in experiment [1] is 4.22; in [2], 3.27; in experiment [3], 0.0491; in experiment [4], 2.82; in experiment [5], 0.401; in experiment [6], 4.71. Also, the PBM binding z-score was 4.84 in experiment [7]; 5.14 in experiment [8]; 2.3 in experiment [9]; 4.32 in experiment [10]; -0.138 in experiment [11]; 2.06 in [12]. The PBM binding z-score in experiment [13] was 1.21; in experiment [14], 0.517; in experiment [15], 1.61; in experiment [16], 2.99; in experiment [17], 0.649; in experiment [18] it was 4.14. Besides, the values for the PBM binding z-score in experiment [19] and in experiment [20] were 0.905 and 3.78, respectively.
CATACTGGGCCATCAGGTCATTGATATCAACGTT: the PBM binding z-score amounted to 1.86 in [1]; 1.46 in experiment [2]; 1.4 in [3]; 1.75 in [4]; 0.36 in [5]; 2.86 in experiment [6]. Further, the PBM binding z-score was 2.91 in [7]; 3.57 in [8]; 1.42 in experiment [9]; 2.43 in [10]; 4.24 in experiment [11]; 4.71 in experiment [12]. Also, the PBM binding z-score in [13] was 0.816; in experiment [14], 1.18; in experiment [15] it was 1.3; in experiment [16], 1.99; in experiment [17] it was 0.876; in [18], 2.16. The PBM binding z-score in [19] stood at 0.345; in [20] it was 2.25.
